High-throughput results (PubChem BioAssay)
Most compounds without a hit are left out; they make up all but 12% or so of the library.
G9a inh: qHTS Assay for Inhibitors of Histone Lysine Methyltransferase G9a | G9a H3K9 monomethylation, AlphaScreen, 2 h | Histone-lysine N-methyltransferase EHMT2 (Homo sapiens), Q96KQ7 | Potency, µM (top dose mostly 102 µM), actives largely listed as inhibitors | 350,000 compounds, 8.8% hits; also: nearly all actives have a fitted effect of over 75% in size
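AlphaScreen read-out: biotin-H3K9 peptide (500 nM) methylation by 20 nM enzyme with 20 uM SAM, 2 h at room temperature after 15 min compound preincubation; anti-monomethyl H3K9 antibody plus donor/acceptor beads, 10 min dark.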
PLK1 PBD block: qHTS for Inhibitors of PLK1-PDB (polo-like kinase 1 - polo-box domain): Primary Screen; AID 720504, 2013; Potency, µM, actives largely listed as inhibitors; 360,000 compounds, 2.8% hits; Serine/threonine-protein kinase PLK1 (Homo sapiens), P53350; Plk1 PBD binding of FITC phosphopeptide, fluorescence polarization; also: series mostly up to about 57 µM; nearly all actives have a fitted effect of over 65% in size
Sfp PPTase inh: qHTS Assay for Inhibitors of Bacillus subtilis Sfp phosphopantetheinyl transferase (PPTase); Biochemical Sfp PPTase activity, qHTS; Potency, µM, actives largely listed as inhibitors; 310,000 compounds, 3.5% hits; AID 1490, 2009;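 also: the enzyme is Sfp with the accession as filed and its product quenches rhodamine fluorescence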
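Step 1, compound plus 15 nM Sfp-PPTase, 15 min, room temperature. Step 2, add rhodamine-CoA (5 uM) and BHQ-2-YbbR (12.5 uM). Step 3, read 525/598 nm fluorescence at 0 and 30 min.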
HP1b binding inh: HTS for Inhibitors of HP1-beta Chromodomain Interactions with Methylated Histone Tails | Chromobox protein homolog 1 (Homo sapiens), P83916 | AlphaScreen HP1-beta / biotin-H3K9me3 peptide binding | Potency, µM (doses to about 114 µM), hits mostly inhibitors | 390,000 compounds, 0.56% hits | AID 540317, 2011; also: nearly all actives have a fitted effect of over 70% in size
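HP1-beta protein (50 nM final) preincubated 30 min at room temperature with biotinylated H3(1-18)K9me3 peptide (50 nM) in PBS pH 7.4, 0.01% Tween-20, then compound added for 30 min. AlphaScreen streptavidin donor/nickel chelate acceptor beads (10 ug/mL final), 30 min dark, luminescence read.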
JMJD2A Tudor inh: qHTS Assay for Inhibitors of JMJD2A-Tudor Domain; Lysine-specific demethylase 4A (Homo sapiens), O75164; AlphaScreen JMJD2A-Tudor / H3K4me3 peptide binding; Potency, µM (highest dose often 114 µM), hits mostly inhibitors; 390,000 compounds, 4.4% hits; AID 504339, 2011; also: nearly all actives have a fitted effect of over 50% in size
BAZ2B inh: qHTS Assay for Inhibitors of BAZ2B | Bromodomain adjacent to zinc finger domain protein 2B (Homo sapiens), Q9UIF8 | AlphaScreen BAZ2B-H3K14Ac peptide displacement | Potency, µM (highest dose often 114 µM), most hits filed as inhibitors | 360,000 compounds, 4.4% hits | AID 504333, 2011; also: nearly all actives have a fitted effect of over 60% in size
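BAZ2B 50 nM plus b-H3(5-23)K14Ac 50 nM, PBS pH 7.4/0.01% Tween-20, 30 min RT; compound added (max 110 uM), 30 min RT; streptavidin donor/Ni-chelate acceptor beads 10 ug/mL final, 20 min dark; AlphaScreen read.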
Hits are given with their value; - = inactive; ? = inconclusive; . = no result given; ! = not confirmed by another sample; [ ] = remark or other dose. Calls follow the shape of the dose curve; as a rule, active = well fitted curve in the direction sought with a large enough effect; inconclusive = small, poorly fitted or top-dose-only effect, or another doubt; inactive = no such curve, though single readings can be large; an effect the other way counts as inactive or inconclusive.

SMILES	G9a inh	PLK1 PBD block	Sfp PPTase inh	HP1b binding inh	JMJD2A Tudor inh	BAZ2B inh
COc1ccc(NC(=S)NCCc2c[nH]c3ccccc23)c(OC)c1	50µM	-	-	-	-	45µM
COc1ccc(NC(=O)CSc2nnc(Cc3cccn3C)n2-c2ccc(F)cc2)cc1	71µM	?	-	-	-	?
COc1ccc(-c2coc3cc(OC)cc(O)c3c2=O)cc1	-[0.501 µM]	-	-	-	-	-
C=CCNc1nc(-c2ccc3c(c2)OCCO3)cs1	.	-	.	-	?	.
Cc1ccc(-c2nnn(CC(=O)N(c3ccccc3)C(C(=O)NC3CCCC3)c3ccncc3)n2)o1 (stereo not given)	-	-	-	-	-	-
CCOC(=O)N1CCC(=NNS(=O)(=O)c2cccc([N+](=O)[O-])c2)CC1	?	?	56.2µM	-	-	-
Cc1cccc(Cn2c(=O)n(CC3CCC(C(=O)N4CCOCC4)CC3)c(=O)c3sccc32)c1 (stereo not given)	-	.	.	-	-	-
C/C(=N\Nc1cccc(Cl)c1)c1ccc(-n2ccnc2)cc1	7.94µM	-	-	-	?	?
COc1ccc(CCN(CC(=O)NCc2ccc(F)cc2)C(=O)c2snc(C(N)=O)c2N)cc1OC	-	-	-	-	-	-
COc1cccc(C(=O)Nc2cccc(NC(=O)c3cccs3)c2)c1	-	-	-	-	-	-
N/C(=N\OC(=O)CSc1ccccc1)c1ccc([N+](=O)[O-])cc1	-	27µM	-	?	?	?
O=C(CN(c1ccc(Cl)cc1)S(=O)(=O)c1ccc(Cl)c([N+](=O)[O-])c1)NCCc1ccccc1	50.1µM	-	-	-	-	-
CCOc1ccc2nc(NC(=O)c3ccc(OCC4CCCO4)cc3)sc2c1 (stereo not given)	45µM	-	?	-	-	-
CN(C)c1cccc(NC(=O)CCc2ccccc2)c1	3.2µM	-	-	?	-[11.4 µM]	?
CCCNS(=O)(=O)c1ccc(OCC(=O)Nc2ccc3c(c2)OCCO3)c(C)c1	-[0.501 µM]	-	.	-	-	-
N#Cc1sc(=O)[nH]c1Cl	.	?	50.1µM	-	89.1µM!	.
O=C(CSc1ncccn1)NC(=O)NCc1ccco1	-	-	-	-	-	.
O=C(CCSc1ccccc1)NCCSCc1ccco1	-	-	50.1µM	-	-	-
COc1ccc(C(=O)NCCn2cc(SCC(=O)Nc3nnc(C)s3)c3ccccc32)cc1	.	-	.	-	-	.
CC(NC(=O)C12CC3CC(CC(C3)C1)C2)C(=O)NCCN(C)C (stereo not given)	-	30µM	-	-	-[11.4 µM]	-
CC1(c2ccccc2)CC(C)(C)N2C(=O)C(=O)c3cccc1c32 (stereo not given)	?	-	?	-	?	28µM
COc1ccc(/C=C/C(=O)Nc2ccc(-n3nncc3-c3ccccc3)cc2)cc1OC	45µM	-	-	-	-	-
O=C1c2ccccc2NC(c2ccc(Br)o2)N1O (stereo not given)	-[2.33 µM]	.	.	-	79.4µM	-
Cc1ccc(CC(=O)Nc2ccc(C(=O)N3CCOCC3)cc2)cc1	18µM	-	-	-	-	-
CC(C)C[C@H]1CNC(=O)C(=O)N1C[C@@H]1CCCN1C[C@H](CC(C)C)N1C[C@H](Cc2ccc(O)cc2)N(CCc2ccccc2)C(=O)C1=O	.	-	.	.	.	.
SMILES	G9a inh	PLK1 PBD block	Sfp PPTase inh	HP1b binding inh	JMJD2A Tudor inh	BAZ2B inh
COc1ccccc1-c1nnc(SCC(=O)NC2CCCCC2)o1	-	27µM	-	-	?	-
O=C(O)[C@@H](O)[C@@H](O)[C@H](O)[C@H](O)CO	-	.	-	.	.	.
Cc1ccc(S(=O)(=O)CCC(=O)Nc2ccc(Br)cc2C)cc1	?	.	.	-	-	-
CCN1CCN(Cc2ccc(NC(=O)c3cc(NC(=O)c4cc5cccc(OC)c5o4)cc(OC)c3)cc2C(F)(F)F)CC1	?	-	45µM	-	?	?
CO[C@H]1COC(=O)[C@@H](C)COC(=O)[C@H](C)NC(=O)C/C=C\[C@H]1C	.	.	-	.	.	.
CCN(CC)S(=O)(=O)c1cccc(NC(=O)CN2C(=O)NC3(CCOc4ccccc43)C2=O)c1 (stereo not given)	-[0.501 µM]	-	.	-	-	-
COC(=O)c1nnc(SC)nc1C(=O)OC	.	.	-	.	.	.
COc1ccc(-c2coc3cc(O)cc(O)c3c2=O)cc1	-	-	50.1µM!	-	-	-
Clc1ccc2[nH]c3c(c2c1)CCc1cn[nH]c1-3	35.5µM	-	-	?	79.4µM	?
COCCCNC(=O)c1ccc2c3c(onc13)-c1ccccc1C2=O	.	5.3µM	56µM	?	50µM	20µM
COc1ccc(C(C(=O)NC2CCCC2)N(CCO)C(=O)Cn2nnc(-c3ccc(C)o3)n2)cc1OC (stereo not given)	28µM	-	-	-	-	-
COn1c(=O)c(-c2ccccc2)[n+]([O-])c2ccccc21	-	-	-	-	-	-
COC(=O)c1ccc(C(=O)OC)c(NC(=O)/C=C/C(=O)O)c1	?	-	40µM	-	-	-
CC1CCN(S(=O)(=O)c2ccc3c(c2)CCN3)CC1	-	.	.	-	-	-
CCOc1ccc(N2C(=O)CC(Sc3nccc(C)n3)C2=O)cc1 (stereo not given)	-	27µM	-	-	-[11.4 µM]	-
Cc1c(Br)c([N+](=O)[O-])nn1CCCC(=O)Nc1sc2c(c1C#N)CCC2	?	5.3µM	22µM	?	50µM	?
COC(=O)C(C)N1C(=O)S/C(=C\c2cc(C)n(-c3ccccn3)c2C)C1=O (stereo not given)	56µM	-	-	-	?	?
O=C(CSCc1ccc(Cl)cc1)Nc1ccc2c(c1)OCO2	?	-	-	-	-	-
COc1ccc(N2CCN(S(=O)(=O)c3ccc4c(c3)CCCC4)CC2)c([N+](=O)[O-])c1	17.8µM	-	-	?	?	?
CCc1c(C(C)S(=O)(=O)c2ccccc2)[nH]c(=O)n1CC (stereo not given)	3.55µM	15µM	50.1µM	-	?	-
COc1ccc(OC)c(C2/C(=C(/O)c3cnn(-c4ccccc4)c3C)C(=O)C(=O)N2CCN(C)C)c1 (stereo not given)	?	-	-	-	-	50µM
Cn1c(=O)c(Nc2ccc(O)cc2)c2c3c(cccc31)C(=O)c1ccccc1-2	13µM	?	-	18µM	7.9µM	6.3µM
COc1cc(NC(=O)c2ccc(C(=O)c3ccccc3)cc2)cc(OC)c1OC	.	-	-	-	-	-
